HCV inhibitor: inhibitors of hepatitis C virus infection; Huh7.5.1 HCVcc-Cre infection, luciferase reporter, 44 h; Potency, µM (top dose mostly 41.8 µM), for inactives: at the highest dose activity change, negative = inhibition, actives largely listed as inhibitors; 340,000 tested, 3.4% active; AID 651820; also: potency is read from the fitted curve at half-maximal effect; % is scaled to controls: 0 for no effect and ±100 for the full control effect
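Antiviral activity was scored by luciferase reporter output from cells infected with HCVcc-Cre (~0.5 moi) in presence of compound, 44 h infection period, cells seeded 1,000/well 4 h prior.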
Pf growth 48h: inhibits P. falciparum growth in the first generation, 48 h. P. falciparum luciferase growth in erythrocytes, 48 h. 310,000 tested, 5.9% active. AID 504832. Potency, µM (titrated, usually from 28.7 µM), for the others: top-dose activity change, negative = inhibition, actives largely listed as inhibitors; also: potency is read from the fitted curve at half-maximal effect; % is scaled to controls: 0 for no effect and ±100 for the full control effect
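Parasite viability was followed by luminescence of a genomically integrated firefly luciferase. Cultures held 0.1% parasitemia at 2% hematocrit (final), incubated under 5% CO2 at 37 C.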
Shiga toxin inh: blocks Shiga toxin action in Vero cells; Vero cells, Shiga toxin protein synthesis inhibition reporter; inhibition, % at 38.7 µM; 290,000 tested, 9.2% active; in the data active = inhibition mostly above about 28%, no sharp cut-off; inactive = mostly below about 43%; also: 0% is about no effect
Pf growth 96h: inhibits malaria parasite growth, 96 h. P. falciparum luciferase reporter growth, 96 h. Potency, µM (highest dose often 28.7 µM), for the others: top-dose activity change, negative = inhibition, hits mostly inhibitors. 320,000 tested, 6.9% active; also: potency is read from the fitted curve at half-maximal effect; % is scaled to controls: 0 for no effect and ±100 for the full control effect
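Cell-based qHTS: luciferase-tagged P. falciparum in erythrocytes (2% hematocrit, 0.05% parasitemia final) incubated with compounds for 96 hours, 37 C, 5% CO2; luciferase detection reagent then added and luminescence measured.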
Cycloheximide cs: affects cycloheximide protein synthesis inhibition readout, counter-screen | 300,000 tested, 12% active | cell reporter, cycloheximide protein synthesis inhibition counterscreen | max response, %; in the data active = max response mostly above about 13%, no sharp cut-off; inactive = mostly below about 14%; also: read at 38.3 µM for the half of the compounds with a filed dose; 0% is about no effect
AMA1 RON2 block: disrupts binding of P. falciparum AMA1 to RON2. AlphaScreen AMA1-biotinylated RON2 peptide binding. Potency, µM (doses to about 58.2 µM), for the others: at the top dose activity change, negative = inhibition, usual class: inhibitors. 360,000 tested, 0.2% active. AID 720542;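 also: potency is read from the fitted curve at half-maximal effect; 0% = vehicle wells and -100% = peptide control; nearly all actives have a fitted effect of over 45% in size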
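AMA1 (3D7) with his tag at 25 nM final met compounds first, then biotinylated RON2 peptide at 25 nM; detection used donor plus acceptor beads, 10 µg/mL apiece, read by AlphaScreen after 30 min at room temperature.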
The depositor's hits bear a star; ? = inconclusive; / = not tested or not shown; + = active, no number; [ ] = remark or other dose. Rows were chosen to be rich in hits. Some 21% of all compounds tested hit in one or more screens of this group. Unless noted, calls follow the shape of the dose curve; as a rule, active = well fitted curve in the direction sought with a large enough effect; inconclusive = small, poorly fitted or top-dose-only effect, or another doubt; inactive = no such curve, though single readings can be large; an effect the other way counts as inactive or inconclusive.

SMILES | HCV inhibitor | Pf growth 48h | Shiga toxin inh | Pf growth 96h | Cycloheximide cs | AMA1 RON2 block
O=S1(=O)C[C@@H](N2CCC(Cc3ccccc3)CC2)[C@H](COCc2ccccc2)N1 | / | / | / | / | / | -20%
CCC(NC(=O)CN1CCN(C(=O)c2cccs2)CC1)c1ccc(C)cc1 (centres undefined) | -25% | 1% | / | 5% | / | 8%
O=C(COC(=O)C1CCC1)c1c[nH]c2ccccc12 | -5%[8.37 µM] | -6% | / | -14% | / | 8%
O=C(CSc1nnnn1C1CCCC1)N1CCOCC1 | 4% | 33% | 39 | ? | 36* | 0%
O=C1NC(=S)N/C1=C\C=C\c1ccccc1 | 7% | 59% | 50* | 37% | 30* | -2%
Cc1ccc(CNc2nc(N)c([N+](=O)[O-])c(NCCO)n2)cc1 | ? | ? | 22 | 8.3µM* | 10 | -2%
Cc1ccc(-c2c(C3C4C=CCC(C)C4C(=O)N3Cc3ccccc3)ccc3ccccc23)cc1 (centres undefined) | / | / | -7 | / | 8 | /
COc1ccc(Nc2nc(C)nc3c2oc2ccccc23)cc1 | -27% | -19% | 1 | 0% | 10 | 12%
CCn1c(SCC(=O)Nc2ccc3c(c2)OCCO3)nnc1-c1ccccn1 | 3% | 0% | 84 | 2.1µM* | 2 | -16%
Cc1cc(NC(=O)CCC(=O)N(c2ccccc2)C(C(=O)NCC2CCCO2)c2cccnc2)no1 (centres undefined) | -12% | -1% | -7 | 10µM* | -3 | 10%
NNC(=O)c1ccc(Cn2cc(Br)c(N)n2)cc1 | 17% | 47% | 18 | 0% | 12* | ?
O=C(CSC(=S)N1CCCC1)NCC(=O)Nc1ccc(F)c(F)c1 | / | 27% | -8 | -4% | 0 | -10%
Fc1ccc(-c2csc(/C=C/c3ccc4c(c3)OCO4)n2)cc1 | 7% | 39% | 39* | 25% | 20* | -7%
CC(C)N(C(=O)CSc1nnc(-c2ccc3c(c2)OCO3)n1C)C(C)C | 5% | 3% | 15 | ? | 9 | -13%
CCOc1cc2c(cc1OCC)-n1cccc1C(c1cccc(F)c1F)NC2 (centres undefined) | -22% | ? | -5 | ? | 13 | ?
Cc1cccc(NC(=O)C(C)Sc2nc3nc(C)cc(C)n3n2)c1 (centres undefined) | -2% | / | / | / | / | 15%
CSCC[C@H](NC(=O)Cc1c(C)c2c(cc(C)c3c(C)coc32)oc1=O)C(=O)O | 17% | -17%[0.00184 µM] | 3 | -6% | -2 | -5%
Cc1ccc2c(c1)c1c(n2C)-c2[nH]ncc2CC1 | 10µM* | 94% | 78* | 44% | 15* | 3%
CSc1ccc(/C=C/C(=O)Nc2ccccc2)cc1 | -28% | 127% | 16 | -105% | 8 | -9%
Cc1[nH]c2ccccc2c1C(=O)COC(=O)C1CCC1 | 20% | 25% | 40 | -16% | 23* | -1%
Cc1cc(Br)c(NC(=O)CN2CCCC2)c(Br)c1 | ? | 38% | 64* | 45% | 16* | 17%
CCCCCCNC(=O)Nc1ccccc1 | 12% | 1% | 61* | 8% | 44* | 18%
Nc1ccn([C@@H]2O[C@H](C(=O)N[C@H](CO)Cc3ccccc3)[C@@H](O)[C@H]2O)c(=O)n1 | / | / | / | / | / | 22%
CN1C(=O)C(=Cc2ccc(OCCN(C)c3ccccn3)cc2)C(=O)N(C)C1=O | 14% | 236% | 37 | 26% | 21* | -18%
CCN(CC)c1ccc(/C=N/c2sc3c(c2C#N)C2CCN3CC2)c(O)c1 | 4.5µM* | -12% | 2 | -6% | 7 | -6%[11.6 µM]
SMILES | HCV inhibitor | Pf growth 48h | Shiga toxin inh | Pf growth 96h | Cycloheximide cs | AMA1 RON2 block
Cc1cnc(NC(=O)c2cccc(S(=O)(=O)N3CCOCC3)c2)s1 | 9% | 18% | / | ? | / | 60%
COc1ccc(NC(=O)CSC(C)c2nc3ccccc3c(=O)[nH]2)cc1 (centres undefined) | 19% | 12% | -3 | 9% | 5 | 5%
COc1ccc(S(=O)(=O)N(CC(=O)O)c2ccccn2)cc1 | 31% | / | -6 | -19% | 9 | -14%
CCCCN(C)C(=O)c1sc2ncn(CC)c(=O)c2c1C | -13% | 7% | 67 | 10µM* | 19 | 1%
Cc1cc(NC(=O)C(C)SCC(=O)Nc2cc(C(F)(F)F)ccc2N2CCCCC2)no1 (centres undefined) | ? | ? | / | 12µM* | / | -7%
CC(=O)N1CCN(Cc2nc3cc(NC(=O)c4cccc(Br)c4)ccc3n2C)CC1 | 18µM* | 24% | 24 | 6% | 13 | -8%
Cc1cc(C)c2c(ccc3ccccc32)n1 | ? | / | / | / | / | 28%
C[C@@]12C(=O)N(Cc3ccco3)CC(=O)N1[C@H]1c3ccccc3OC[C@@H]1[C@@H]2c1ccccc1 | -23% | / | / | / | / | ?
CC(C)N(CCO)C(=O)CCc1nnc(CCCc2ccccc2)o1 | 23% | 0% | 63* | 38% | 39* | -20%
Cc1ccc2nc(NC(=O)CSCC(=O)Nc3cc(C)on3)sc2c1 | -7% | 222% | / | 179% | / | 1%
Cc1ccc(Cl)cc1N1CCN(C(=O)c2ccc3c(c2)CCN3S(C)(=O)=O)CC1 | / | ? | -9 | -39% | 2 | /
COc1ccc(NC(=O)c2sccc2SCc2cccc(C(F)(F)F)c2)cc1 | ? | ? | 36* | ? | 16* | 22%
COc1cc(-c2cc(C(=O)Nc3c(Cl)cc(Cl)cc3Cl)c3ccccc3n2)cc(OC)c1OC | 10µM* | 13µM* | -3 | ? | -3 | 22%[11.6 µM]
COc1ccc(NC(=O)C2CCN(c3nc(-c4ccc(OC)cc4)no3)CC2)cc1 | ? | -16% | 14 | -4% | -3 | 9%
O/N=C/c1cn(-c2ccccc2)nn1 | 5% | 50% | 37 | 99% | 27* | -9%
CCN(CCCl)c1cc(CN(C)C)cc(NC(=O)c2ccc(C(=O)Nc3cc(CN(C)C)cc(N(CC)CCCl)c3)cc2)c1 | 1.4µM* | / | / | / | / | 25µM*
CC(/C=N/NC(=O)CSc1ccccn1)=C\c1ccc(C(C)C)cc1 | -7% | -12% | + | ? | 108* | 7%
Cc1cc(NC(=O)C(C)SCC(=O)Nc2ccccc2N2CCCC2)no1 (centres undefined) | -5% | ? | / | -29% | / | 11%
O=c1cc(-c2ccccc2)nc(Sc2ccc([N+](=O)[O-])cc2[N+](=O)[O-])[nH]1 | 0% | / | / | / | / | 4%

Screens deposited in PubChem BioAssay by National Center for Advancing Translational Sciences (NCATS).
